# According to the supplement of paper PMC4466140:
# Columns and labels:
# Experiment in all cases: SPOT peptide array binding signal intensity (averaged, normalized) (arbitrary units (background-subtracted, floor 0; scale differs between SH3 domains)); higher = stronger binding of the SH3 domain to the peptide
# AgAbp1 = target: AgAbp1
# Experimental: (§1)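 GST-tagged SH3 domains from S. cerevisiae (Sc), A. gossypii (Ag), C. albicans (Ca) and S. pombe (Sp) were incubated at 10 ug/ml overnight at 4 C on cellulose SPOT membranes carrying 292 synthetic 15-mer peptides mined from the S. cerevisiae proteome (cysteines replaced by serines). Binding was detected with anti-GST antibody, HRP secondary and chemiluminescence, quantified with Genespotter, and reported as normalized spot intensities averaged over biological replicates.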
# AgBbc1 = target: AgBbc1
# Experimental: as §1
# AgBem1-D1 = target: AgBem1-D1
# Experimental: as §1
# AgBzz1-D1 = target: AgBzz1-D1
# Experimental: as §1
# AgBzz1-D2 = target: AgBzz1-D2
# Experimental: as §1
# AgCyk3 = target: AgCyk3
# Experimental: as §1
# AgFus1 = target: AgFus1
# Experimental: as §1
# AgHof1 = target: AgHof1
# Experimental: as §1
# AgHse1 = target: AgHse1
# Experimental: as §1
# AgLsb1 = target: AgLsb1
# Experimental: as §1
# AgLsb4 = target: AgLsb4
# Experimental: as §1
# AgMyo5 = target: AgMyo5
# Experimental: as §1
# AgNbp2 = target: AgNbp2
# Experimental: as §1
# AgRvs167 = target: AgRvs167
# Experimental: as §1
# AgSho1 = target: AgSho1
# Experimental: as §1
# AgSla1-D1-D2 = target: AgSla1-D1-D2
# Experimental: as §1
# AgSla1-D3 = target: AgSla1-D3
# Experimental: as §1
# CaAbp1-D1 = target: CaAbp1-D1
# Experimental: as §1
# CaAbp1-D2 = target: CaAbp1-D2
# Experimental: as §1
# CaBbc1 = target: CaBbc1
# Experimental: as §1
# CaBem1-D1 = target: CaBem1-D1
# Experimental: as §1
# CaBzz1-D1 = target: CaBzz1-D1
# Experimental: as §1
# CaBzz1-D2 = target: CaBzz1-D2
# Experimental: as §1
# CaCyk3 = target: CaCyk3
# Experimental: as §1
# CaFus1 = target: CaFus1
# Experimental: as §1
# CaHof1 = target: CaHof1
# Experimental: as §1
# CaHse1 = target: CaHse1
# Experimental: as §1
# CaLsb1 = target: CaLsb1
# Experimental: as §1
# CaLsb4 = target: CaLsb4
# Experimental: as §1
# CaMyo5 = target: CaMyo5
# Experimental: as §1
# CaNbp2 = target: CaNbp2
# Experimental: as §1
# CaRvs167 = target: CaRvs167
# Experimental: as §1
# CaRvs167-3 = target: CaRvs167-3
# Experimental: as §1
# CaSho1 = target: CaSho1
# Experimental: as §1
# CaSla1-D1-D2 = target: CaSla1-D1-D2
# Experimental: as §1
# CaSla1-D3 = target: CaSla1-D3
# Experimental: as §1
# ScAbp1 = target: ScAbp1
# Experimental: as §1
# ScBbc1 = target: ScBbc1
# Experimental: as §1
# ScBem1-D1 = target: ScBem1-D1
# Experimental: as §1
# ScBzz1-D1 = target: ScBzz1-D1
# Experimental: as §1
# ScBzz1-D2 = target: ScBzz1-D2
# Experimental: as §1
# ScCyk3 = target: ScCyk3
# Experimental: as §1
# ScFus1 = target: ScFus1
# Experimental: as §1
# ScHof1 = target: ScHof1
# Experimental: as §1
# ScHse1 = target: ScHse1
# Experimental: as §1
# ScLsb1 = target: ScLsb1
# Experimental: as §1
# ScLsb2 = target: ScLsb2
# Experimental: as §1
# ScLsb3 = target: ScLsb3
# Experimental: as §1
# ScLsb4 = target: ScLsb4
# Experimental: as §1
# ScMyo3 = target: ScMyo3
# Experimental: as §1
# ScMyo5 = target: ScMyo5
# Experimental: as §1
# ScNbp2 = target: ScNbp2
# Experimental: as §1
# ScPex13 = target: ScPex13
# Experimental: as §1
# ScRvs167 = target: ScRvs167
# Experimental: as §1
# ScSho1 = target: ScSho1
# Experimental: as §1
# ScSla1-D1-D2 = target: ScSla1-D1-D2
# Experimental: as §1
# ScSla1-D3 = target: ScSla1-D3
# Experimental: as §1
# SpAbp1-D1 = target: SpAbp1-D1
# Experimental: as §1
# SpBbc1 = target: SpBbc1
# Experimental: as §1
# SpBzz1-D1 = target: SpBzz1-D1
# Experimental: as §1
# SpBzz1-D2 = target: SpBzz1-D2
# Experimental: as §1
# SpCyk3 = target: SpCyk3
# Experimental: as §1
# SpHof1 = target: SpHof1
# Experimental: as §1
# SpHof1-2 = target: SpHof1-2
# Experimental: as §1
# SpHof1-3 = target: SpHof1-3
# Experimental: as §1
# SpHse1 = target: SpHse1
# Experimental: as §1
# SpLsb1 = target: SpLsb1
# Experimental: as §1
# SpLsb4 = target: SpLsb4
# Experimental: as §1
# SpMyo1 = target: SpMyo1
# Experimental: as §1
# SpNbp2 = target: SpNbp2
# Experimental: as §1
# SpPex13 = target: SpPex13
# Experimental: as §1
# SpRvs167 = target: SpRvs167
# Experimental: as §1
# SpSla1-D1-D2 = target: SpSla1-D1-D2
# Experimental: as §1
# SpSla1-D3 = target: SpSla1-D3
# Experimental: as §1
binder,measurement,setting,value
GQYRRTIVIPRRFFT,SPOT peptide array binding signal intensity,AgAbp1,24.5
same,SPOT peptide array binding signal intensity,AgBbc1,25.5
same,SPOT peptide array binding signal intensity,AgBem1-D1,52
same,SPOT peptide array binding signal intensity,AgBzz1-D1,42.5
same,SPOT peptide array binding signal intensity,AgBzz1-D2,21
same,SPOT peptide array binding signal intensity,AgCyk3,42.5
same,SPOT peptide array binding signal intensity,AgFus1,619
same,SPOT peptide array binding signal intensity,AgHof1,68
same,SPOT peptide array binding signal intensity,AgHse1,478
same,SPOT peptide array binding signal intensity,AgLsb1,10
same,SPOT peptide array binding signal intensity,AgLsb4,211
same,SPOT peptide array binding signal intensity,AgMyo5,2.25
same,SPOT peptide array binding signal intensity,AgNbp2,56.5
same,SPOT peptide array binding signal intensity,AgRvs167,14.8
same,SPOT peptide array binding signal intensity,AgSho1,255
same,SPOT peptide array binding signal intensity,AgSla1-D1-D2,763
same,SPOT peptide array binding signal intensity,AgSla1-D3,11
same,SPOT peptide array binding signal intensity,CaAbp1-D1,168
same,SPOT peptide array binding signal intensity,CaAbp1-D2,172
same,SPOT peptide array binding signal intensity,CaBbc1,128
same,SPOT peptide array binding signal intensity,CaBem1-D1,24.5
same,SPOT peptide array binding signal intensity,CaBzz1-D1,60
same,SPOT peptide array binding signal intensity,CaBzz1-D2,45
same,SPOT peptide array binding signal intensity,CaCyk3,81
same,SPOT peptide array binding signal intensity,CaFus1,2340
same,SPOT peptide array binding signal intensity,CaHof1,5
same,SPOT peptide array binding signal intensity,CaHse1,45.8
same,SPOT peptide array binding signal intensity,CaLsb1,7
same,SPOT peptide array binding signal intensity,CaLsb4,94.5
same,SPOT peptide array binding signal intensity,CaMyo5,46.5
same,SPOT peptide array binding signal intensity,CaNbp2,564
same,SPOT peptide array binding signal intensity,CaRvs167,191
same,SPOT peptide array binding signal intensity,CaRvs167-3,1390
same,SPOT peptide array binding signal intensity,CaSho1,1460
same,SPOT peptide array binding signal intensity,CaSla1-D1-D2,60
same,SPOT peptide array binding signal intensity,CaSla1-D3,89.8
same,SPOT peptide array binding signal intensity,ScAbp1,71
same,SPOT peptide array binding signal intensity,ScBbc1,2.5
same,SPOT peptide array binding signal intensity,ScBem1-D1,9
same,SPOT peptide array binding signal intensity,ScBzz1-D1,17.5
same,SPOT peptide array binding signal intensity,ScBzz1-D2,78
same,SPOT peptide array binding signal intensity,ScCyk3,108
same,SPOT peptide array binding signal intensity,ScFus1,898
same,SPOT peptide array binding signal intensity,ScHof1,4.75
same,SPOT peptide array binding signal intensity,ScHse1,995
same,SPOT peptide array binding signal intensity,ScLsb1,10.2
same,SPOT peptide array binding signal intensity,ScLsb2,29
same,SPOT peptide array binding signal intensity,ScLsb3,210
same,SPOT peptide array binding signal intensity,ScLsb4,33
same,SPOT peptide array binding signal intensity,ScMyo3,12.5
same,SPOT peptide array binding signal intensity,ScMyo5,10
same,SPOT peptide array binding signal intensity,ScNbp2,346
same,SPOT peptide array binding signal intensity,ScPex13,15.2
same,SPOT peptide array binding signal intensity,ScRvs167,69.3
same,SPOT peptide array binding signal intensity,ScSho1,1020
same,SPOT peptide array binding signal intensity,ScSla1-D1-D2,205
same,SPOT peptide array binding signal intensity,ScSla1-D3,54.5
same,SPOT peptide array binding signal intensity,SpAbp1-D1,242
same,SPOT peptide array binding signal intensity,SpBbc1,12.5
same,SPOT peptide array binding signal intensity,SpBzz1-D1,107
same,SPOT peptide array binding signal intensity,SpBzz1-D2,4.5
same,SPOT peptide array binding signal intensity,SpCyk3,21
same,SPOT peptide array binding signal intensity,SpHof1,186
same,SPOT peptide array binding signal intensity,SpHof1-2,50
same,SPOT peptide array binding signal intensity,SpHof1-3,321
same,SPOT peptide array binding signal intensity,SpHse1,573
same,SPOT peptide array binding signal intensity,SpLsb1,5
same,SPOT peptide array binding signal intensity,SpLsb4,131
same,SPOT peptide array binding signal intensity,SpMyo1,4.75
same,SPOT peptide array binding signal intensity,SpNbp2,287
same,SPOT peptide array binding signal intensity,SpPex13,79.5
same,SPOT peptide array binding signal intensity,SpRvs167,43
same,SPOT peptide array binding signal intensity,SpSla1-D1-D2,6
same,SPOT peptide array binding signal intensity,SpSla1-D3,47
